Results on 14 compounds are retold here after PubChem BioAssay (NCI).

The structures appear in SMILES notation. The panel holds about 83,000 compounds, 20% with a hit somewhere; the sample as a whole holds those more often.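 Values shown are percent growth following 48 h exposure of cells in 96-well plates to a single concentration of compound; below 10 was considered active.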 Active and inactive are the calls of the source.

For the experiment, the system named is MDA-MB-468 breast. Description: NCI-60 one-dose screen, 48 h (100 = growth as untreated, 0 = no growth, -100 = all killed). As to conditions: 10 µM unless noted.
Take `Cc1nc(Nc2ccc(Cl)cc2)c2cnn(-c3ccccc3)c2n1`: the growth is 98.3% (inactive). For `COc1cc2c(cc1OC)-c1ccc3cc4c(cc3c1N(CCN1CCCC1)C2)OCO4` the value was -5.22% (active); for `IC(I)I`, 106% (inactive); for `CCCn1c(=O)[nH]c(N)c([C@H]2c3ccccc3Oc3[nH]c(=O)n(CCC)c(=O)c32)c1=O`, 68.7% (inactive). For the compound `O=c1oc2ccc(F)cc2c(=O)n1-c1ccc(I)cc1F`, the growth was -1.22% (active).

On to `O=S(=O)(O)c1cccc2cccnc12`, for which the growth is 100% (inactive).

`O=C1Nc2ccc(Cl)cc2/C1=C/c1ccc[nH]1`: the growth is -19.6% (active). In the case of `CN1C(=O)NC(c2ccc3c(c2)OCO3)C=C1c1ccccc1` (centres undefined) it was 98.2% (inactive).

With `C=C(C)[C@@H]1CC[C@]2(C(=O)N[C@H](CO)Cc3ccccc3)CC[C@]3(C)[C@H](CC[C@@H]4[C@@]5(C)CCCNC(C)(C)[C@@H]5CC[C@]43C)[C@@H]12`, the growth was -90.5% (active). Regarding `COc1ccc(C2=NN(/C=C3\SC(=O)NC3=Nc3ccc(F)cc3)C(c3ccc(F)cc3)C2)cc1` (centres undefined), the growth was 101% (inactive). For `O=[N+]([O-])c1cc(-c2ccccc2)c(O)c([N+](=O)[O-])c1`, the growth is 71.5% (inactive). For `CCc1ccc(NC(=O)N[C@@H](Cc2cccc(C)c2)C(=O)N[C@@H]2C(=O)N3CCC[C@H]3C(=O)N3CCCC[C@H]3C(=O)N[C@@H](CO)C(=O)N3C[C@H](C)C[C@H]3C(=O)O[C@H]2C)c(F)c1` the value was -14.2% (active); for `CC(C)(C)CC(C)(C)c1ccc(OCCSC(=N)N)cc1`, -23.9% (active). Consider `OC(COCc1ccccc1)COCc1ccccc1`, for which the growth was 108% (inactive).
